Results taken from PubChem BioAssay (NCI).
The panel holds about 83,000 compounds, 20% with a hit somewhere; the sample as a whole holds those more often.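 How to read the values: 0–100, growth inhibition (40 = 60% inhibited); 0, no net growth; -100 to 0, cell death (-40 = 40% of starting cells died; -100 = all dead).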 A number with no mark means an inactive call. Activity calls are given as the source filed them. How the source made its calls: active means growth percent below 10; inactive means the rest.

Assays:
Test in all cases: NCI-60 one-dose screen, 48 h (100 = growth as untreated, 0 = no growth, -100 = all killed)
Settings in all cases: 10 µM unless noted
T-47D breast = tested on: T-47D breast
MDA-MB-435 melanoma = tested on: MDA-MB-435 melanoma
MCF7 breast = tested on: MCF7 breast
HCT-116 colon = tested on: HCT-116 colon
HCC-2998 colon = tested on: HCC-2998 colon
KM12 colon = tested on: KM12 colon
SW-620 colon = tested on: SW-620 colon
BT-549 breast = tested on: BT-549 breast

| SMILES | growth (T-47D breast) | growth (MDA-MB-435 melanoma) | growth (MCF7 breast) | growth (HCT-116 colon) | growth (HCC-2998 colon) | growth (KM12 colon) | growth (SW-620 colon) | growth (BT-549 breast) [%] |
| --- | --- | --- | --- | --- | --- | --- | --- | --- |
| O=C(Nc1cccc(-n2ccc3c(NC(=O)c4ccccc4)nccc32)c1)c1ccc(N2CCOCC2)c(C(F)(F)F)c1 | 7.57% (active) | 5.17% (active) | 14% | 12.5% | 8.77% (active) | 7.93% (active) | – | – |
| COc1ccc(-c2cc(C(=O)Nc3ccc(Br)cc3)nc3[nH]c(=O)sc23)cc1 | -0.894% (active) | 39.6% | 24.3% | 32.1% | 36.1% | 34.7% | 57.1% | – |
| CCOC(=O)Cn1c(-c2nonc2NC(=O)c2ccccc2F)nc2ccccc21 | 75.6% | 49.3% | 37% | 22.9% | 33.3% | 41.1% | 38.5% | – |
| COc1cc(OC)cc(-c2ccc(-c3ccc(C(=N)N)s3)s2)c1 | -70.2% (active) | -81.9% (active) | – | -73.5% (active) | -71.7% (active) | -73.3% (active) | -69.2% (active) | – |
| CN1C2CCC1/C(=C\c1ccc(F)cc1)C(=O)/C2=C/c1ccc(F)cc1 | 41.2% | 31.3% | 24.5% | 9.46% (active) | 82.6% | 31.3% | 38.2% | – |
| c1ccc2c(N=NSc3ncnc4nc[nH]c34)c3ccccc3nc2c1 | -23.7% (active) | 5.09% (active) | -27.7% (active) | -33.7% (active) | 6.89% (active) | 9.38% (active) | -27.6% (active) | – |
| COc1ccc([C@H]2c3[nH]c4ccccc4c3C[C@H]3C(=O)N(CCCCCCC(=O)NO)CC(=O)N23)cc1 | 7.57% (active) | 24.6% | 29.9% | 10.4% | 6.81% (active) | 49.8% | 4% (active) | – |
| O=C(O)CSc1ccc(NCc2oc(CO)cc(=O)c2O)cc1 | 108% | 116% | 93.8% | 95.2% | 99.9% | 100% | 105% | – |
| O=C1CCCN1C(O)CCN(Cc1ccccc1)Cc1ccc(Cl)cc1 (stereo unspecified) | 99.6% | 103% | 94.1% | 96.7% | 108% | 105% | 100% | – |
| CCOC(=O)c1ccc2c(c1)nc(-c1ccc(Cl)cc1)n2-c1cc(C(C)(C)C)[nH]n1 | 49.3% | -31.2% (active) | 9.39% (active) | 8.57% (active) | 56.1% | 29.9% | 42.1% | – |
| Cc1nc(N)nc2c1CCC(Nc1ccccc1)S2 (stereo unspecified) | 101% | 101% | 104% | 97% | 104% | 110% | 102% | – |
| CO[C@H](C(=O)[C@@H](O)[C@@H](C)O)[C@@H]1Cc2cc3cc(O[C@H]4C[C@@H](O[C@H]5C[C@@H](O)[C@H](O)C(C)O5)[C@H](O)C(C)O4)c(C)c(O)c3c(O)c2C(=O)[C@H]1O[C@H]1C[C@@H](O[C@H]2C[C@@H](O[C@H]3C[C@](C)(O)C(=O)C(C)O3)[C@@H](O)C(C)O2)[C@H](O)C(C)O1 (stereo partly specified) | -8.49% (active) | -41.3% (active) | 6.66% (active) | 4.55% (active) | -9.52% (active) | 1.23% (active) | 8.29% (active) | – |
| COC(=O)C(Br)(C(=O)OC)C(Br)C(Br)C(Br)c1ccccc1 (stereo unspecified) | – | 47.9% | 18.3% | -92.6% (active) | 98.4% | 89.9% | -79% (active) | 108 |
| ClC1=NC(Cl)C(Cl)=N/C1=N\c1ncn[nH]1 (stereo unspecified) | -38.3% (active) | 13.8% | 5.67% (active) | -70.2% (active) | 53.6% | 26.4% | -78.7% (active) | – |
| COc1ccc(C(=O)O)cc1.[Ag] | 92.6% | 95.3% | 100% | 94.5% | 104% | 87% | -61.9% (active) | – |
| C=CC(=O)N1CN(C(=O)C=C)CN(C(=O)C=C)C1 | 33.6% | 81.2% | 39.6% | 13.7% | 101% | 85.8% | 15.3% | – |
| CCNC(=O)c1ccc2c(c1)nc(-c1ccc(Cl)cc1)n2-c1cc(C(C)(C)C)[nH]n1 | 51.7% | -20.6% (active) | 14.7% | 15.3% | 63.4% | 38.9% | 42.7% | – |
| CN(C)c1nc(-c2ccco2)n2nc(-c3ccc(Cl)cc3)cc2n1 | 47.9% | 89.6% | 68.2% | 43.4% | 86% | 84.4% | 62.7% | – |
| O=S1(=O)NCCCN1CCNc1nccc(-c2c(-c3cccc(O)c3)nc3sccn23)n1 | 78.3% | 24.6% | 91.8% | 31% | 108% | 102% | 88% | – |
